# The whole screen tested about 48,000 compounds, of which about 13,000 (27%) showed an effect of 50% or more. The list shows a part of the results.
# System: Wolbachia pipientis
# Test: Anti-Wolbachia Cell-Based Screen
# Format: functional
# Design: scale not given: in the data most compounds retested in dose-response had high values
# Settings: 5 µM
row,Structure (SMILES),Percent Effect
1,CN(C)C(=O)[C@H]1C[C@H]2OCC[C@H]2N(Cc2ccccn2)C1,-23.53%
2,CCOc1ncccc1C(=O)N1CCN(C)C2(CCN(C)CC2)C1,-9.489%
3,Cn1ccnc1CN1C[C@@H]2OCCN(c3ncccn3)[C@@H]2C1,7.273%
4,Cc1cccc(CN2C[C@@H](NC(=O)C3CCC3)[C@H]3COC[C@H]32)n1,5.905%
5,O=C(c1cnn2c1OCCC2)N1CCC2(CC1)OCCO2,-3.54%
6,O=C(NC[C@H]1C[C@@H]2CCN1C[C@@H]2CN1CCOCC1)Nc1ccccc1,10.54%
7,Cc1cnc(N2CCC3(CCCCN3C)C2)nc1.O=C(O)C(F)(F)F (stereo not given),-23.72%
8,CCC(CC)NCC(C)Oc1cccnc1 (stereo not given),18.13%
9,Cc1cc(NCCc2c[nH]cn2)nc(-c2cccnc2)n1,99.48%
10,CN(CCc1ccccc1)Cc1nc2c(cnn2C)c(=O)[nH]1,101%
11,Cl.O=C(C1CC=CC1)N1CCC2(CC1)CNCCO2,-11.15%
12,c1ccc(CCN2C[C@@H]3OCCN(c4ncccn4)[C@@H]3C2)cc1,21.57%
13,CN(C(=O)Cc1ccn(C)c1)C1CCCN(C2Cc3ccccc3C2)C1 (stereo not given),-11.39%
14,Cc1ccc(N2C[C@@H]3CN(Cc4ccsc4)CCO[C@@H]3C2)nn1.O=C(O)C(F)(F)F.O=C(O)C(F)(F)F,-3.128%
15,O=C(O)C(F)(F)F.O=C(O)C(F)(F)F.O=C(O)C(F)(F)F.c1cnc(NC[C@H]2OC[C@@H]3CCN(Cc4cccnc4)C[C@@H]32)nc1,106.3%
16,Cc1ccc(CN2CCC3(CC2)C(=O)N(C)c2ccccc23)s1.O=C(O)C(F)(F)F,-4.693%
17,CCOCC(=O)NC(C)Cc1ccccc1Br (stereo not given),-9.65%
18,O=C1CO[C@@H]2CN(C3CCOCC3)C[C@H]2N1Cc1ccncc1,117.1%
19,O=C(O)C(F)(F)F.O=C(O)C(F)(F)F.c1cncc(COC[C@@H]2CCC[C@]23CNCCO3)c1,101.8%
20,O=C(COc1cccc(F)c1)N1C[C@@H](O)[C@H](N2CCOCC2)C1,106.1%
21,CC(C)NC(=O)c1ccc2c(c1)C1(CCN(C)CC1)C(=O)N2.O=C(O)C(F)(F)F,109.7%
22,O=c1[nH]ccn1CCCN1CC=C(c2cnn(-c3ccccc3)c2)CC1,2.052%
23,CCS(=O)(=O)c1nnc([C@@H](N)Cc2ccccc2)o1,144%
24,O=C1Nc2ccccc2C12CCCN(Cc1ccncc1)C2 (stereo not given),-10.97%
25,O=C(Cc1cccnc1)N1CCC2(CC1)CCN(C1CCOC1)C2.O=C(O)C(F)(F)F.O=C(O)C(F)(F)F (stereo not given),-0.1396%

row,Structure (SMILES),Percent Effect
1,CCN1CCC2(CC1)CC(Nc1ncccn1)CO2 (stereo not given),-3.551%
2,COCC(C)NC(=O)c1cn(C(C)(C)C)c2ncccc12 (stereo not given),0.2413%
3,CN1CCO[C@H]2CN(C(=O)c3ccncc3F)C[C@H]21.O=C(O)C(F)(F)F,-9.265%
4,Cc1cc(N2CCC(NC(C)Cc3ccsc3)CC2)nc(N)n1 (stereo not given),-1.435%
5,CCCNC1(c2ccc(Cl)cc2)CCOCC1,-6.475%
6,O=C(Cc1csc(-c2ncccn2)n1)N1CCN2CCCCC2C1 (stereo not given),6.768%
7,CCCN1CCC2(Cc3ccccc3NC2=O)C1 (stereo not given),-12.05%
8,COC(=O)CNC(=O)c1cn(Cc2ccccc2F)nn1,4.551%
9,CC(C)COc1ccc(C2SCC(=O)Nc3c2c(=O)[nH]n3C(C)C)cc1 (stereo not given),105.8%
10,CN(C)[C@@H]1CN(C(=O)COc2cccc(F)c2)C[C@H]1O,81.08%
11,O=C(O)C(F)(F)F.O=C(O)C(F)(F)F.c1ccc(CO[C@H]2CO[C@@]3(CCN(Cc4ccoc4)C3)C2)nc1,-0.8411%
12,Cc1ccc(CC(=O)N2CCN(CC(O)c3ccccc3)CC2)cn1 (stereo not given),-5.029%
13,Cc1ccnc(CC(C)N(C)Cc2ccc3c(c2)CCO3)c1 (stereo not given),8.665%
14,CC1CCN(CC(=O)N(Cc2ccccc2)Cc2nccs2)C1=O (stereo not given),108.7%
15,COCCCN1CCCC12CCN(Cc1cccnc1OC)CC2.O=C(O)C(F)(F)F.O=C(O)C(F)(F)F,-1.56%
16,Cc1nn(CCNC(C)Cn2cncn2)c(C)c1Cl (stereo not given),-0.5097%
17,Cc1nc(CN2C[C@@H]3OCCN(c4ncc(F)cn4)[C@@H]3C2)cs1,-23.28%
18,CN1CCN(Cc2ccoc2)Cc2cccnc21,-15.03%
19,Cc1cccc(CNC(Cc2ccsc2)c2nccs2)n1 (stereo not given),152.6%
20,O=C(O)C(F)(F)F.O=C(O)C(F)(F)F.c1cnc2c(c1)CN(C1CCOC1)CCN2CC1CC1 (stereo not given),-0.9537%
21,COCC(=O)NC[C@H]1C[C@@H]2CCN1C[C@@H]2CN(C)c1ccccc1,-6.027%
22,COCC(=O)NC[C@H]1C[C@@H]2CCN1C[C@@H]2c1cc(-c2cccs2)nn1C,-7.322%
23,CC(C)N(C)Cc1cncc2c1CCN(CC1CC1)C2.Cl.Cl.Cl,102.9%
24,CNCCc1nc2cc(Cl)ccc2[nH]1.Cl.Cl,8.686%
25,Cc1ccc(N2C[C@@H]3CCCO[C@@H]3[C@H](N3CCCC3)C2)nn1.O=C(O)C(F)(F)F.O=C(O)C(F)(F)F,-4.873%

# — ChEMBL document CHEMBL3988442, “University of Dundee, Small-Polar-MMV Screening Library” (2021)
